Results: ChEMBL document CHEMBL3433997, “St. Jude Leishmania screening dataset” (2016)

Tests used:
Assay type in all cases: functional
[1] = molecular target: Solute carrier family 2, facilitated glucose transporter member 1 (Homo sapiens) (UniProt P11166); assay: ST_JUDE_LEISH: Cytotoxicity at 2uM final concentration against transgenic Leishmania Mexicana promastigotes LmGLUT1 that are glucose transport deficient and complemented with the human glucose transporter GLUT1. Activity is measured by DNA content using SYBR green in vitro
Sequence of Solute carrier family 2, facilitated glucose transporter member 1 (Homo sapiens) (P11166 whole entry): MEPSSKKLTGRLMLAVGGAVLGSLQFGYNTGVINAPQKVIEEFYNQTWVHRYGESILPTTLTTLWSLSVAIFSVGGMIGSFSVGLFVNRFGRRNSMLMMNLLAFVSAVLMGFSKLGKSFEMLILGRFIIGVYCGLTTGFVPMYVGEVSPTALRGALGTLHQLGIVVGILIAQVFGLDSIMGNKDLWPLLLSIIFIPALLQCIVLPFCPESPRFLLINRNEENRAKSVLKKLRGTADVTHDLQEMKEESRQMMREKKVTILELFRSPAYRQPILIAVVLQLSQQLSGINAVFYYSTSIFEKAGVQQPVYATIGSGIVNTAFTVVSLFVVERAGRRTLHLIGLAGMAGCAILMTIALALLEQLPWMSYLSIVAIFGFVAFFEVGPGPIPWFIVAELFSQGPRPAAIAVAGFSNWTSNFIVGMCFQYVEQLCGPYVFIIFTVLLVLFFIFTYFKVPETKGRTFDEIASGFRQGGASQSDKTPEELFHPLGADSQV

[2] = molecular target: Hexose transporter 1 (Plasmodium falciparum) (UniProt O97467); assay: ST_JUDE_LEISH: Cytotoxicity at 2uM final concentration against transgenic Leishmania Mexicana promastigotes LmPfHT that are glucose transport deficient and complemented with the Plasmodium falciparum hexose transporter. Activity is measured by DNA content using SYBR green in vitro
[3] = molecular target: Glucose transporter (Leishmania mexicana) (UniProt O61059); assay: ST_JUDE_LEISH: Cytotoxicity at 2uM final concentration against transgenic Leishmania Mexicana promastigotes LmGT2 that are glucose transport deficient and complemented with the L. Mexicana glucose transporter 2. Activity is measured by DNA content using SYBR green in vitro

| SMILES | inhibition [1] [%] | inhibition [2] [%] | inhibition [3] [%] |
| --- | --- | --- | --- |
| CCCc1cc(Cc2cnc(N)nc2N)cc(OCCCCCC(=O)O)c1OC | 1.55 | 0.18 | 0.67 |
| CCCC(CNC(=O)c1cc2c(Cl)cc(Cl)cc2[nH]1)CNc1cc(=O)c2ccccc2[nH]1 (stereo not given) | 1.99 | 2.64 | 2.5 |
| c1ccc2[nH]c(-c3ccc(-c4ccc(CNCC5CCCO5)cc4)s3)nc2c1 (stereo not given) | 5.5 | 4.61 | 5.42 |
| O=C(NCCNc1ccnc(Nc2ccc(F)cc2)n1)Nc1ccccc1F | 2.71 | 1.86 | -2.84 |
| COc1cc(NCCCNC(=O)c2ccc(Cl)c(Cl)c2)nc2ccccc12 | 5.42 | 5.69 | 5.08 |
| CC(C)(C(=O)Nc1ccc(N2CCC3(CCCN(CC4CC4)C3)CC2)c(Cl)c1)c1cccc(C(F)(F)F)c1 | 0.2 | -0.12 | 1.72 |
| CC(C)c1ccc(CN2CCC(CNC(=O)c3cc(-c4cccc(F)c4)cs3)C2)cc1 (stereo not given) | 0.2 | -1.08 | – |
| O=C(Nc1cccc(Cl)c1Cl)N1CCc2cc3nccc(N4CCN5CCC[C@H]5C4)c3cc21 | -0.2 | 1.06 | 3.39 |
| CC(C)CNC(=O)c1ccnc(-c2ccc(CNCCCc3ccccc3)cc2)c1 | 2.32 | 3.19 | 2.74 |
| CCOc1c(OC)ccc2c1CCN(CCN1CCC(CNC(=O)c3ccc(-c4ccc(C#N)cc4)cc3)CC1)C2 | -1.08 | -0.26 | 1.45 |
| COc1ccc2nccc([C@@H](O)CN3CCC(NCc4ccc(OC)c(NC(C)=O)c4)CC3)c2c1 | 0.33 | -2.04 | -1.41 |
| COc1ccc(CNCc2cccc(-c3cccc(-c4nc5cc(F)ccc5[nH]4)c3)c2)cc1 | 2.28 | 0.55 | -0.04 |
